{
  "source": "PubChem BioAssay",
  "note": "Calls of active or inactive are those of the source. The rule behind the calls is not given here.",
  "data": [
    {"molecular_target": "Pantothenate synthetase (Mycobacterium tuberculosis (strain ATCC 25618 / H37Rv)) (UniProt P9WIL5)", "sequence (P9WIL5 whole entry, looked up)": "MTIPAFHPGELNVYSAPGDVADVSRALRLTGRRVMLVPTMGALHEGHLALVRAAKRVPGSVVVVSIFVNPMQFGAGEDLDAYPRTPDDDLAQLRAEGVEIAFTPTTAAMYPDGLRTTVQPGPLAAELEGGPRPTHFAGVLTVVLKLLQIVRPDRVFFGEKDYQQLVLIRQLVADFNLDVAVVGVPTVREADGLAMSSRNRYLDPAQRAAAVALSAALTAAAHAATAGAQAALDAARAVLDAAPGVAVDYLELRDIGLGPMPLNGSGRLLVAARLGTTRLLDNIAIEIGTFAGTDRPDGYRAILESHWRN", "test": "Coupled enzyme confirmation of inhibitors against recombinant Mtb PanC (AID 375);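 note: 0% = full reaction with vehicle and 100% = no enzyme background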", "details": "coupled enzyme assay; at 10 µM, hits give high values", "values": [
      {"molecule": "COc1ccc2c(c1OC)C(=O)N(c1ccc3c(c1)CCC3)C2=O", "inhibition": "2% (inactive)"},
      {"molecule": "CS(=O)(=O)Nc1ccc(C(=O)NCc2ccco2)cc1", "inhibition": "0% (inactive)"},
      {"molecule": "Cc1cccc(-n2ncc3c(N(CCO)CCO)ncnc32)c1", "inhibition": "0% (inactive)"},
      {"molecule": "CC(O)c1c(OCc2ccccc2)ncnc1OCc1ccccc1", "note": "(stereo not drawn)", "inhibition": "0% (inactive)"},
      {"molecule": "CC1(C)Cc2c(sc3ncnc(N)c23)CO1", "inhibition": "14% (inactive)"},
      {"molecule": "Cc1ccc(C(=O)Nc2nc3c(s2)CCCC3)o1", "inhibition": "2% (inactive)"},
      {"molecule": "Cc1cc(C)n2nc(C(=O)NCc3ccco3)nc2n1", "inhibition": "3% (inactive)"},
      {"molecule": "Cc1cccc(C)c1NC(=O)COC(=O)c1nonc1N", "inhibition": "0% (inactive)"},
      {"molecule": "CCO/C([O-])=N/c1c[n+](N2CCOCC2)no1", "inhibition": "0% (inactive)"},
      {"molecule": "NC1=NC(c2ccc(Br)cc2)n2c(nc3ccccc32)N1", "note": "(stereo not drawn)", "inhibition": "0% (inactive)"},
      {"molecule": "COc1ccc(N(CC(=O)Nc2ccccc2SC)S(C)(=O)=O)cc1OC", "inhibition": "2% (inactive)"},
      {"molecule": "COc1ccc2cc(CN(CCO)C(=O)c3ccc(Br)cc3)c(=O)[nH]c2c1", "inhibition": "14% (inactive)"},
      {"molecule": "C[C@H](NC(=O)NCc1cccs1)C(=O)O", "inhibition": "0% (inactive)"},
      {"molecule": "N#CC1=C(SCC(=O)NC2CCCCC2)NC(=O)CC1c1ccco1", "note": "(stereo not drawn)", "inhibition": "8% (inactive)"},
      {"molecule": "O=C(NCC(=O)N(c1ccc2c(c1)OCCO2)C(C(=O)NC1CCCC1)c1ccco1)c1ccco1", "note": "(stereo not drawn)", "inhibition": "6% (inactive)"},
      {"molecule": "Nc1cc(CN2C(=O)c3ccccc3C2=O)cc(Cl)c1O", "inhibition": "0% (inactive)"},
      {"molecule": "CC1Cc2ccccc2N1CC(=O)NC(=O)NCc1ccco1", "note": "(stereo not drawn)", "inhibition": "2% (inactive)"},
      {"molecule": "CC(=O)NCc1ccc(C(=O)CSc2nnc(-c3ccncc3)n2Cc2ccccc2)o1", "inhibition": "16% (inactive)"}
    ]}
  ]
}
